From PubChem BioAssay
Only some compounds are listed: those with a hit (about 1.5% of all), similar ones and a draw of the others.
Rin1 Abl inh = inhibitors of Rin1-Abl protein binding, primary screen, biochemical, TR-FRET; Tyrosine-protein kinase ABL1 (Homo sapiens) + Ras and Rab interactor 1 (Homo sapiens), …; inhibition, % at 7.35 µM; 360,000 tested, 0.4% active; AID 588664, 2011; in the data active = inhibition above about 5%, passing the limit was not always enough
sPLA2-III inh = human group III sPLA2 inhibitors, primary screen, biochemical, QFRET, BODIPY PC-A2 liposome substrate; Group 3 secretory phospholipase A2 (Homo sapiens), Q9NZ20; QFRET BODIPY PC-A2 liposome hydrolysis, fluorescence; AID 743126, 2013; inhibition, % at 12.2 µM; 370,000 tested, 0.56% active;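 active = inhibition above mean plus 3 SD of compounds lying within the high and low control bounds, cut at about 19% in these data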;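 also: 0% = median of test compound wells and 100% = no enzyme DMSO wells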
Target sequence (Q9NZ20 whole entry, looked up): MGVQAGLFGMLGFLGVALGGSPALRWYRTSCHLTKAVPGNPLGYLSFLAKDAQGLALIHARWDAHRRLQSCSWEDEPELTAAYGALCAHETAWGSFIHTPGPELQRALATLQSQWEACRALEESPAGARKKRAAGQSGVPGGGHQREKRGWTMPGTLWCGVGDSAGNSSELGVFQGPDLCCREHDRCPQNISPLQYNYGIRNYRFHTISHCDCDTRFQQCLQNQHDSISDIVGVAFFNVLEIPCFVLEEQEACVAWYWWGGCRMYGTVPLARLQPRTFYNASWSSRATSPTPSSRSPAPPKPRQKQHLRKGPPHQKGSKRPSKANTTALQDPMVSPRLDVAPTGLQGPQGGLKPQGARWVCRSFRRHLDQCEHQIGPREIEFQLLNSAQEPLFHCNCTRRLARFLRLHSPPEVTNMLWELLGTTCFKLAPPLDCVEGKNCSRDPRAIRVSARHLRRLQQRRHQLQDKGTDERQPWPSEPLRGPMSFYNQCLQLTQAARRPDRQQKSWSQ
ARNT-TACC3 inh = disruptors of ARNT/TACC3 protein interaction, primary screen, biochemical, AlphaScreen, single concentration. inhibition, % at 9.99 µM. Transforming acidic coiled-coil-containing protein 3 (Homo sapiens), Q9Y6A5. 390,000 tested, 0.66% active. AlphaScreen His-ARNT PAS-B/GST-TACC3 binding, luminescence; TACC3 fragment carries E629A point mutation;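 active = mean inhibition of replicates at least 50% and at least half of replicates each reaching 50%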;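 also: 0% = complete ARNT plus TACC3 wells and 100% = ARNT alone without TACC3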
AI-2 QS modul = Vibrio harveyi AI-2 quorum sensing modulators, primary screen, JMH597 strain, luminescence/OD600 ratio; Vibrio harveyi JMH597 AI-2 luminescence/OD600 ratio, 9 h; active compounds read low; strain lacks LuxN and CqsS sensors; 0 = neutral-control median; activity change, % at 7.5 µM; 300,000 tested, 0.4% active; AID 2094, 2009; in the data active = activity change below about -75%, passing the limit was not always enough;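 also: luminescence divided by OD600 gain over 9 h not by final OD600 alone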
sPLA2 confirm = human group III sPLA2 inhibitors, confirmation, biochemical, QFRET, triplicate; shares compounds with sPLA2-III inh; recombinant hGIII-sPLA2, BODIPY PC-A2 QFRET fluorescence; inhibition, % at 12.2 µM; 2,000 tested, 34% active; AID 743280, 2014;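 active = mean inhibition across triplicates above the hit cutoff set in the earlier primary screen, cut at about 19% in these data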;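 also: 0% = enzyme with DMSO and 100% = DMSO wells lacking enzyme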
535nm interf = 535nm fluorescence optical interference, confirmation, artefact control for HGIII-sPLA2 inhibitor project, biochemical, QFRET; shares compounds with sPLA2-III inh; BODIPY FL product fluorescence interference; inhibition, % at 12.2 µM; 2,000 tested, 8.5% active; AID 743282, 2014;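 active = average inhibition above the solvent-only control mean plus 3 SD, cut at about 6% in these data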;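 also: 0% = DMSO with substrate plus product and 100% = DMSO with substrate alone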
535nm interf DR = 535nm fluorescence optical interference, dose response, artefact control for HGIII-sPLA2 inhibitor project, biochemical, QFRET; 240 tested, under 10 active; AID 743455, 2014; IC50, µM; shares compounds with sPLA2-III inh; BODIPY FL product fluorescence interference, cell-free;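 active = IC50 at or below 10 µM; inactive = IC50 above 10 µM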
* marks the source's active call; other numbers are inactive results.

Results for CC(Sc1ccc(Cl)cc1)C(=O)NNC(=O)c1ccccc1O (stereo not drawn) ?
Rin1 Abl inh: -2; sPLA2-III inh: 23*; ARNT-TACC3 inh: -2; AI-2 QS modul: 39; sPLA2 confirm: 7; 535nm interf: -3

How did Cc1ccc(C2(C)NC(=O)N(CC(=O)NNC(=O)c3ccccc3)C2=O)cc1 (stereo not drawn) do in these assays?
Rin1 Abl inh: -3; sPLA2-III inh: -8; ARNT-TACC3 inh: -2

What do the screens show for `COc1ccc(CCNC(=O)CSc2nc3c(c(=O)n(C)c(=O)n3C)n2C(C)C)cc1OC`?
Rin1 Abl inh: 2; sPLA2-III inh: 0; ARNT-TACC3 inh: -2; AI-2 QS modul: 26

What do the screens show for `C/C=C/c1ccc([C@@H]2[C@@H](CNC(=O)CC)N(Cc3ccccn3)[C@H]2CO)cc1`?
ARNT-TACC3 inh: 11

How did O=C(Nc1nc2ccccc2[nH]1)c1ccc(F)c(S(=O)(=O)N2CCOCC2)c1 do in these assays?
Rin1 Abl inh: 1; sPLA2-III inh: 21*; ARNT-TACC3 inh: 41; AI-2 QS modul: 6; sPLA2 confirm: 9; 535nm interf: -4

How did Cc1cc(C)nc(SCC(=O)Nc2ccc(N3CCOCC3)c(Cl)c2)n1 do in these assays?
Rin1 Abl inh: 2; sPLA2-III inh: 3; ARNT-TACC3 inh: 4

How did CCCCOc1cc(NCc2ccccc2)c2ncn(C(C)C)c2c1 do in these assays?
Rin1 Abl inh: 2; sPLA2-III inh: 21*; ARNT-TACC3 inh: -1; sPLA2 confirm: 14; 535nm interf: -11

Results for COc1cccc(N=Nc2c(=O)[nH]n3c(C)cc(C)nc23)c1 ?
Rin1 Abl inh: -11; sPLA2-III inh: 22*; ARNT-TACC3 inh: 5; AI-2 QS modul: 8; sPLA2 confirm: -5; 535nm interf: 0

How did CCNC(=O)C[C@H]1CC[C@@H]2[C@H](COc3ccc(NC(=O)NC(C)C)cc3C(=O)N2C)O1 do in these assays?
ARNT-TACC3 inh: 3

What do the screens show for `C#CC[N+](C)(C)CCCCCCCCCC`?
Rin1 Abl inh: -2; sPLA2-III inh: 19*; ARNT-TACC3 inh: 4; AI-2 QS modul: 15; sPLA2 confirm: 1; 535nm interf: -15

What do the screens show for `Cc1nc2c(c(=O)c3ccccc3n2C)c(=O)n1C1CCCCCC1`?
Rin1 Abl inh: 1; sPLA2-III inh: -3; ARNT-TACC3 inh: -8; AI-2 QS modul: 45

Results for CC(C)=C1C2CCC1C1C(=O)N(c3nccs3)C(=O)C21 (stereo not drawn) ?
Rin1 Abl inh: 3; sPLA2-III inh: 21*; ARNT-TACC3 inh: -6; AI-2 QS modul: -1; sPLA2 confirm: 3; 535nm interf: -2

Results for O=C1C2C3C=CC(C3)C2C(=O)N1c1nccs1 (stereo not drawn) ?
Rin1 Abl inh: -1; sPLA2-III inh: 10; ARNT-TACC3 inh: 1; AI-2 QS modul: 18

How did CCc1cccc(CC)c1NC(=S)NCC(c1cccnc1)N1CCOCC1 (stereo not drawn) do in these assays?
Rin1 Abl inh: -6; sPLA2-III inh: 24*; ARNT-TACC3 inh: -13; AI-2 QS modul: 23; sPLA2 confirm: 18; 535nm interf: -6

Results for CC(C)(C)c1cc(OC(=O)c2ccncc2)ccc1O ?
Rin1 Abl inh: -2; sPLA2-III inh: 4; ARNT-TACC3 inh: 1

Results for Cn1c2ccccc2c(=O)c2c(=O)n(C3CCCCC3)c(-c3ccco3)nc21 ?
Rin1 Abl inh: -1; sPLA2-III inh: 28*; ARNT-TACC3 inh: 6; AI-2 QS modul: 11; sPLA2 confirm: 12; 535nm interf: -42

How did COc1ccc(NC(=S)N2CCN(c3ccccc3)CC2)c(OC)c1 do in these assays?
Rin1 Abl inh: 2; sPLA2-III inh: 7; ARNT-TACC3 inh: 4; AI-2 QS modul: 15

What do the screens show for `Cc1ccc(NC(=S)NNC(=O)c2nnn(-c3ccccc3)c2C)cc1`?
Rin1 Abl inh: 0; sPLA2-III inh: 36*; ARNT-TACC3 inh: 59*; AI-2 QS modul: 58; sPLA2 confirm: 31*; 535nm interf: -3; 535nm interf DR: >122

What do the screens show for `COc1cc(OC)c(C2C(C#N)=C(C)NC(C)=C2C#N)c(C(=O)O)c1`?
Rin1 Abl inh: -3; sPLA2-III inh: 24*; ARNT-TACC3 inh: 4; AI-2 QS modul: 11; sPLA2 confirm: 1; 535nm interf: -5

What do the screens show for `c1ccc(-c2nnc3n2N=C(c2ccc4ccccc4c2)CS3)nc1`?
sPLA2-III inh: 4

Results for Cc1ccc(NC(=S)NNC(=O)CSc2nc3ccccc3c(=O)n2-c2ccc(C)cc2)cc1 ?
Rin1 Abl inh: -3; sPLA2-III inh: 28*; ARNT-TACC3 inh: 13; AI-2 QS modul: 17; sPLA2 confirm: 24*; 535nm interf: 4

How did CC(C)CCNC(=S)Nc1ccc2nc3n(c(=O)c2c1)CCCCC3 do in these assays?
Rin1 Abl inh: 2; sPLA2-III inh: 20*; ARNT-TACC3 inh: -5; AI-2 QS modul: 10; sPLA2 confirm: 13; 535nm interf: -12

How did CSc1nc2sc3c(c2c(=O)[nH]1)CCCC3 do in these assays?
Rin1 Abl inh: -5; sPLA2-III inh: -3; ARNT-TACC3 inh: -4; AI-2 QS modul: 18

What do the screens show for `C=C(C)c1cccc(C(C)(C)NC(=O)Nc2ccccc2OCC)c1`?
Rin1 Abl inh: -3; sPLA2-III inh: 21*; ARNT-TACC3 inh: 0; AI-2 QS modul: 25; sPLA2 confirm: 0; 535nm interf: -7

Results for C[C@@H]1CCCCO[C@H](CN(C)Cc2ccncc2)[C@@H](C)CN([C@@H](C)CO)C(=O)c2cc(NC(=O)c3ccccc3)ccc2O1 ?
ARNT-TACC3 inh: 4

How did CN1CCN(c2ccc(CNC(=O)C3Cc4c(-c5ccccc5Oc5ccccc5)ccnc4O3)cc2)CC1 (stereo not drawn) do in these assays?
Rin1 Abl inh: -5; sPLA2-III inh: -12

What do the screens show for `CCOc1ccc(/C=C2\NC(=S)NC2=O)cc1`?
Rin1 Abl inh: 0; sPLA2-III inh: 24*; ARNT-TACC3 inh: -8; AI-2 QS modul: -2; sPLA2 confirm: 23*; 535nm interf: -4

What do the screens show for `NC(c1ccccc1)c1csc(NC(=O)NCCc2ccccc2)n1` (stereo not drawn)?
Rin1 Abl inh: -1; sPLA2-III inh: 25*; sPLA2 confirm: -1; 535nm interf: -8

Results for CC(c1ccccn1)C(C)(O)C(C)c1ccccn1 (stereo not drawn) ?
Rin1 Abl inh: 2; sPLA2-III inh: 14; ARNT-TACC3 inh: -3
